{"source": "paper PMC4336329", "about": "(PLoS ONE, 2015)", "note": "About 14,000 (4.5%) of roughly 310,000 compounds showed an effect of 50% or more. Effects have a minus sign here. For the sample, strong results were picked, then their nearest neighbours and some compounds at random.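 Note: peak tail current of the secondary pulse compared with the same well before compound.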", "data": [{"target": "human ether-à-go-go-related gene (hERG) potassium channel (human, UniProt Q12809)", "sequence (Q12809 whole entry, looked up)": "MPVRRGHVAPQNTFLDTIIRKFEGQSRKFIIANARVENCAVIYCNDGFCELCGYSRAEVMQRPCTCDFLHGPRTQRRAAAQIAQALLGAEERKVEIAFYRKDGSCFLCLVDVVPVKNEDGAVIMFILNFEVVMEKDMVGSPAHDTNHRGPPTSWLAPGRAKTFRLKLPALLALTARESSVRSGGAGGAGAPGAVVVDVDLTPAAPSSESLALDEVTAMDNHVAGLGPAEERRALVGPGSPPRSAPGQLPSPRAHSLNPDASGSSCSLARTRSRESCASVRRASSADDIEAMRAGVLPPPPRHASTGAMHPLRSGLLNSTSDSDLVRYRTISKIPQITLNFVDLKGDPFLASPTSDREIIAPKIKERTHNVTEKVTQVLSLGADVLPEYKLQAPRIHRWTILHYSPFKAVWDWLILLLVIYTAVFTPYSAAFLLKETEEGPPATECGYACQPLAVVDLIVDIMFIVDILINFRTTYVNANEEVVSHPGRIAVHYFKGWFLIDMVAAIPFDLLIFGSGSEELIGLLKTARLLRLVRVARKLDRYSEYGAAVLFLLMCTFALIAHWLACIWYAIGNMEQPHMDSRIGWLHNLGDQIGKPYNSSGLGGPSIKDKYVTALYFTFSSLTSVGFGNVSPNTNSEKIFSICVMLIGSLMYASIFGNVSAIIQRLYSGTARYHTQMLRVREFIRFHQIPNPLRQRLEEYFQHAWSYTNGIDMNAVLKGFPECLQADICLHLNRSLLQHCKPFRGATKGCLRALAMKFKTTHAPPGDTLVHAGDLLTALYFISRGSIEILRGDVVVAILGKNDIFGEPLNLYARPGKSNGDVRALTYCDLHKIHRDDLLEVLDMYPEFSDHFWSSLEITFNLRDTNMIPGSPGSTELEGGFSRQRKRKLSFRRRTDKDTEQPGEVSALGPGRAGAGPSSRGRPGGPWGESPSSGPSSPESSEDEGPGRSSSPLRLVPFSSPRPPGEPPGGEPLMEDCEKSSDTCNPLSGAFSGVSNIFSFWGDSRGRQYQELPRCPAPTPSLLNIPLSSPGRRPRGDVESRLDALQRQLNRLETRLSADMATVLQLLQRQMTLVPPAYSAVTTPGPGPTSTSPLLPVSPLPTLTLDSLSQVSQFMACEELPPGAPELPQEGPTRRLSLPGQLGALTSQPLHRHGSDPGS", "assay": "primary screen, population patch clamp on CHO cells stably expressing hERG; higher = less effect of the substance", "units": {"hERG current change (%, negative = inhibition) at 10uM": "%"}, "values": [{"smiles": "CNC(=O)CN(c1cc(C)ccc1OC)S(=O)(=O)c1ccc(C)cc1", "hERG current change (%, negative = inhibition) at 10uM": -0.703}, {"smiles": "COc1ccc(S(=O)(=O)N2CCN(c3nc(-c4cccnc4)nc4ccccc34)CC2)cc1", "hERG current change (%, negative = inhibition) at 10uM": -39}, {"smiles": "Cc1cc(C)nc(SCc2nnc(SCC(N)=O)n2Cc2ccco2)n1", "hERG current change (%, negative = inhibition) at 10uM": -7.19}, {"smiles": "CCN1CCN(CCOc2ccccc2OCc2ccccc2)CC1.O=C(O)C(=O)O", "hERG current change (%, negative = inhibition) at 10uM": -73.2}, {"smiles": "COc1ccc(Nc2nc(N)nc(CSC(=S)N3CCC(C)CC3)n2)cc1", "hERG current change (%, negative = inhibition) at 10uM": -5.86}, {"smiles": "Cc1c2ccccc2nc2ccccc12", "hERG current change (%, negative = inhibition) at 10uM": -1.84}, {"smiles": "COCCn1c(=O)c2c(nc3n2CC(C)CN3Cc2ccccc2)n(C)c1=O", "note": "(centres unmarked)", "hERG current change (%, negative = inhibition) at 10uM": -47.6}, {"smiles": "CCOc1ccccc1OCCN1CCC(Cc2ccccc2)CC1.O=C(O)C(=O)O", "hERG current change (%, negative = inhibition) at 10uM": -67.4}, {"smiles": "COCCn1c(-c2ccc(OC)c(OC)c2)nc2ccccc21", "hERG current change (%, negative = inhibition) at 10uM": -21.6}, {"smiles": "Cn1c(NCc2cccs2)nc2ccccc21", "hERG current change (%, negative = inhibition) at 10uM": -11.1}, {"smiles": "Cc1ccc(-c2nn(-c3cc(Cl)ccc3[N+](=O)[O-])c(=O)c3ccccc23)cc1", "hERG current change (%, negative = inhibition) at 10uM": -22.1}, {"smiles": "Br.Cc1ccccc1Cn1c(=N)n(CC(=O)c2ccco2)c2ccccc21", "hERG current change (%, negative = inhibition) at 10uM": -65}, {"smiles": "Cc1cccc(NC(=S)N(CCc2ccncc2)C(C)C)c1C", "hERG current change (%, negative = inhibition) at 10uM": -8.61}, {"smiles": "O=C(CCN=C1NS(=O)(=O)c2ccccc21)OCC(=O)c1ccc(F)c(F)c1", "hERG current change (%, negative = inhibition) at 10uM": 11}, {"smiles": "O=C(c1ccc(Cl)cc1)C1CCN(C(=O)c2ccc(F)cc2)CC1", "hERG current change (%, negative = inhibition) at 10uM": -34.7}, {"smiles": "O=C(c1ccc2n[nH]nc2c1)N1CCN(c2ccc(C(F)(F)F)cn2)CC1", "hERG current change (%, negative = inhibition) at 10uM": -26.7}, {"smiles": "CC(=O)N1CC[n+]2c(-c3ccc([N+](=O)[O-])cc3)csc21.[Br-]", "hERG current change (%, negative = inhibition) at 10uM": -68.9}, {"smiles": "CCN1C(Nc2ccccc2)=NC[C@@H]1C", "hERG current change (%, negative = inhibition) at 10uM": 15.2}, {"smiles": "C=CCSc1nnc2c(n1)OC(c1ccco1)Nc1ccccc1-2", "note": "(centres unmarked)", "hERG current change (%, negative = inhibition) at 10uM": -7.61}, {"smiles": "Cc1ccc(NC(=O)CSc2nc3ccccc3c(=O)n2CCCC(=O)NCCCN2CCOCC2)cc1", "hERG current change (%, negative = inhibition) at 10uM": -52.6}, {"smiles": "O=C(c1ccco1)N1CCC(c2nc(-c3ccc(F)cc3)no2)CC1", "hERG current change (%, negative = inhibition) at 10uM": -41.8}, {"smiles": "O=C(NCc1cccc(F)c1)C1CCC(=O)N(CCc2cccc(F)c2)C1", "note": "(centres unmarked)", "hERG current change (%, negative = inhibition) at 10uM": -30.7}, {"smiles": "COc1ccc(-c2nnn(Cc3nn[nH]n3)n2)cc1OC", "hERG current change (%, negative = inhibition) at 10uM": 3.25}, {"smiles": "Cc1ccc(S(=O)(=O)Nc2ccccc2)cc1C(=O)N1CCCC1", "hERG current change (%, negative = inhibition) at 10uM": -4.95}, {"smiles": "CC(=O)O[C@H]1C(=O)[C@@]2(C)C([C@H](OC(=O)c3ccccc3)[C@]3(O)C[C@H](OC(=O)[C@H](O)[C@@H](NC(=O)Cc4ccccc4)c4ccccc4)C(C)=C1C3(C)C)[C@]1(OC(C)=O)CO[C@@H]1C[C@@H]2O", "note": "(some centres unmarked)", "hERG current change (%, negative = inhibition) at 10uM": 16.6}, {"smiles": "CCOc1ccc2nc(N3CCC(C(=O)N4CCN(C(=O)c5ccco5)CC4)CC3)sc2c1", "hERG current change (%, negative = inhibition) at 10uM": -81.7}, {"smiles": "O=C(COC(=O)c1ncc(Cl)c(Cl)c1Cl)NC(=O)c1ccccc1", "hERG current change (%, negative = inhibition) at 10uM": 14.9}, {"smiles": "COc1cccc(CN2CCN(S(=O)(=O)c3ccccc3)CC2)c1OC", "hERG current change (%, negative = inhibition) at 10uM": -4.11}, {"smiles": "O[C@H]1c2ccccc2[C@H](Cc2cncs2)[C@@H]1Br", "hERG current change (%, negative = inhibition) at 10uM": 0.746}, {"smiles": "Cc1cc(NCCN2CCOCC2)n2nc(C)c(-c3ccc(Cl)cc3)c2n1", "hERG current change (%, negative = inhibition) at 10uM": -50.2}, {"smiles": "CCOc1ncccc1C(=O)OCC(=O)c1ccccc1Br", "hERG current change (%, negative = inhibition) at 10uM": 0.975}, {"smiles": "O=c1oc2ccccc2c(N2CCCCC2)c1CN1CCCC1", "hERG current change (%, negative = inhibition) at 10uM": -54.4}, {"smiles": "CC1(C)CC(CNCCC(c2ccc(F)cc2)c2ccco2)CCO1", "note": "(centres unmarked)", "hERG current change (%, negative = inhibition) at 10uM": -62.5}, {"smiles": "COc1cc2c(cc1OC)C(c1ccc(Br)cc1)N(C(=O)c1ccccc1C(=O)O)CC2", "note": "(centres unmarked)", "hERG current change (%, negative = inhibition) at 10uM": 9.72}, {"smiles": "Cc1ccc(S(=O)(=O)c2ncccc2N)cc1", "hERG current change (%, negative = inhibition) at 10uM": 12.4}, {"smiles": "CC(C)C(=O)NCCc1nc2ccccc2n1CCCOc1ccc(Cl)cc1", "hERG current change (%, negative = inhibition) at 10uM": -41.7}, {"smiles": "Cc1ccc(-n2cc3c(=O)n(C)c(=O)n(C)c3c2)cc1C", "hERG current change (%, negative = inhibition) at 10uM": -6.21}, {"smiles": "C=CCn1c(SCC(=O)Nc2c(C)n(C)n(-c3ccccc3)c2=O)nc2ccccc2c1=O", "hERG current change (%, negative = inhibition) at 10uM": -32.9}, {"smiles": "O=C(C1CCCN(Cc2ccccc2[N+](=O)[O-])C1)N1CCCC1.O=C(O)C(=O)O", "note": "(centres unmarked)", "hERG current change (%, negative = inhibition) at 10uM": 11.4}, {"smiles": "Cc1ccccc1C(=O)NC(=S)Nc1ccccc1C(=O)O", "hERG current change (%, negative = inhibition) at 10uM": 15.5}, {"smiles": "Cn1c(N2CCN(c3ccccn3)CC2)nc2c1c(=O)n(Cc1ccc(Cl)cc1)c(=O)n2C", "hERG current change (%, negative = inhibition) at 10uM": -18}, {"smiles": "CN(C)CCCN=Cc1c(O)n(Cc2ccc3c(c2)OCO3)c(=O)c2ccccc12", "hERG current change (%, negative = inhibition) at 10uM": -49.1}, {"smiles": "Cc1ccc(NC(=O)C2OCCc3ccccc32)cc1C", "note": "(centres unmarked)", "hERG current change (%, negative = inhibition) at 10uM": -3.78}, {"smiles": "CSc1ccc(C(=O)C2CCCN(Cc3cc4ccccc4[nH]3)C2)cc1", "note": "(centres unmarked)", "hERG current change (%, negative = inhibition) at 10uM": -48.8}, {"smiles": "CCN(CC)CCCNC(=S)N(Cc1cccnc1)Cc1cc2cc(C)cc(C)c2[nH]c1=O", "hERG current change (%, negative = inhibition) at 10uM": 22.9}, {"smiles": "CC(=O)c1ccccc1OCC(O)CN1CCN(CCN2C(=O)c3cccc4cccc(c34)C2=O)CC1", "note": "(centres unmarked)", "hERG current change (%, negative = inhibition) at 10uM": -73.3}, {"smiles": "O=C(O)C(=O)O.O=C(c1cccnc1)N1CCN(Cc2ccccc2Br)CC1", "hERG current change (%, negative = inhibition) at 10uM": 4.7}, {"smiles": "Cc1c(NC(=O)c2cc3c(=O)n4ccccc4nc3s2)c(=O)n(-c2ccccc2)n1C", "hERG current change (%, negative = inhibition) at 10uM": 8.11}, {"smiles": "CC(=O)c1ccc(N2CCN(C(=O)C3CCCN(c4ncnc5c4nc4n5CCCCC4)C3)CC2)cc1", "note": "(centres unmarked)", "hERG current change (%, negative = inhibition) at 10uM": -75.4}, {"smiles": "CC(Sc1nnc(-c2cccnc2)o1)C(=O)NC1CCCCC1", "note": "(centres unmarked)", "hERG current change (%, negative = inhibition) at 10uM": 14.9}, {"smiles": "Cc1cc(C(=O)NN)c(C)o1", "hERG current change (%, negative = inhibition) at 10uM": 10.3}, {"smiles": "O=C(c1cccc(F)c1)N1CCC(c2nc3ccccc3s2)CC1", "hERG current change (%, negative = inhibition) at 10uM": -49.9}, {"smiles": "COc1cc(OC)cc(C(=O)N2CCN(Cc3ccccc3[N+](=O)[O-])CC2)c1.O=C(O)C(=O)O", "hERG current change (%, negative = inhibition) at 10uM": -46.5}, {"smiles": "CCOc1c2ccc(C(=O)NCc3ccc4c(c3)OCO4)cc2nn1C", "hERG current change (%, negative = inhibition) at 10uM": 17.6}, {"smiles": "COc1ccc(C(=O)Nc2ccccn2)cc1S(=O)(=O)N1CCOCC1", "hERG current change (%, negative = inhibition) at 10uM": -8.04}, {"smiles": "c1ccc([C@H]2CN3C(=N2)Sc2ccccc23)cc1", "hERG current change (%, negative = inhibition) at 10uM": -19.2}, {"smiles": "COc1ccc(-n2c(Cc3ccccc3)nnc2SCc2ccc([N+](=O)[O-])cc2)cc1", "hERG current change (%, negative = inhibition) at 10uM": -68.4}, {"smiles": "CCOc1ccc(S(=O)(=O)Nc2cccc(OC)c2)cc1", "hERG current change (%, negative = inhibition) at 10uM": -25}, {"smiles": "O=C(COc1ccccc1)Nc1ccc(N2CCN(C(=O)c3ccco3)CC2)cc1", "hERG current change (%, negative = inhibition) at 10uM": -53}]}]}
